Measured values as given in PubChem BioAssay AID1159580 (chemical genetic matrix, 2015).
Screen size: about 5,500 compounds; about 2,000 (36%) were called active. Another 18% or so got no clear call; they are omitted. Cut-off read from the data, not from the text of the source: active = normalized growth mostly below about 0.91 (no sharp cut-off); inconclusive = no clear call, values can overlap the other calls; inactive = mostly above about 0.92. The list shows a part of the results.

Test: chemical genetic growth profiling, strain panel (AID 1159580);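 note: tested at 20 µM; growth read once vehicle control cultures reached saturation at 30 °C; 1 = growth at the plate median or of vehicle wells; lower values mean less growth of the strain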
Settings: growth OD

Measured: normalized growth

O=C(O)c1cc(=O)c(O)c2c(O)c(O)ccc2c1
inactive: S. cerevisiae deletion strains, locus YJR075W, strain HOC1, stronger effect = lower value 1.04 | S. cerevisiae deletion strains, locus YKL009W, strain mrt4, stronger effect = lower value 1.04 | S. cerevisiae deletion strains, locus YKL068W, stronger effect = lower value 1.01 | S. cerevisiae deletion strains, locus YKL085W, strain MDH1 (second series), stronger effect = lower value 1.02 | S. cerevisiae deletion strains, locus YKL085W, strain MDH1, stronger effect = lower value 1.02 | S. cerevisiae deletion strains, locus YKL160W, strain elf1, stronger effect = lower value 1.02 | S. cerevisiae deletion strains, locus YKL190W, strain CNB1, stronger effect = lower value 1 | S. cerevisiae deletion strains, locus YKR001C, strain vps1, stronger effect = lower value 1.01 | S. cerevisiae deletion strains, locus YKR026C, strain gcn3, stronger effect = lower value 0.965 | S. cerevisiae deletion strains, locus YKR091W, strain srl3, stronger effect = lower value 0.998 | S. cerevisiae deletion strains, locus YLL001W, strain dnm1, stronger effect = lower value 1 | S. cerevisiae deletion strains, locus YLL026W, stronger effect = lower value 0.992 | S. cerevisiae deletion strains, locus YLL041C, strain sdh2, stronger effect = lower value 0.993 | S. cerevisiae deletion strains, locus YLR027C, strain aat2, stronger effect = lower value 0.998 | S. cerevisiae deletion strains, locus YLR039C, strain RIC1, stronger effect = lower value 1.04 | S. cerevisiae deletion strains, locus YLR058C, strain SHM2, stronger effect = lower value 1.01 | S. cerevisiae deletion strains, locus YLR102C, strain apc9, stronger effect = lower value 1.01 | S. cerevisiae deletion strains, locus YLR113W, strain HOG1, stronger effect = lower value 1 | S. cerevisiae deletion strains, locus YLR221C, strain rsa3, stronger effect = lower value 1.03 | S. cerevisiae deletion strains, locus YLR258W, strain gsy2, stronger effect = lower value 0.993 | S. cerevisiae deletion strains, locus YLR262C, strain YPT6 (second series), stronger effect = lower value 0.942 | S. cerevisiae deletion strains, locus YLR262C, strain YPT6, stronger effect = lower value 0.971 | S. cerevisiae deletion strains, locus YLR268W, strain sec22, stronger effect = lower value 0.987 | S. cerevisiae deletion strains, locus YLR320W, strain mms22, stronger effect = lower value 1 | S. cerevisiae deletion strains, locus YLR330W, strain CHS5, stronger effect = lower value 1 | S. cerevisiae deletion strains, locus YLR342W, strain FKS1 (second series), stronger effect = lower value 1 | S. cerevisiae deletion strains, locus YLR342W, strain FKS1, stronger effect = lower value 0.996 | S. cerevisiae deletion strains, locus YLR357W, strain rsc2, stronger effect = lower value 0.943 | S. cerevisiae deletion strains, locus YLR370C, strain arc18, stronger effect = lower value 0.998 | S. cerevisiae deletion strains, locus YLR371W, strain rom2, stronger effect = lower value 1.03 | S. cerevisiae deletion strains, locus YLR384C, strain iki3, stronger effect = lower value 1.01 | S. cerevisiae deletion strains, locus YLR418C, strain cdc73, stronger effect = lower value 0.946 | S. cerevisiae deletion strains, locus YML016C, strain PPZ1, stronger effect = lower value 0.991 | S. cerevisiae deletion strains, locus YML032C, strain rad52, stronger effect = lower value 1.05 | S. cerevisiae deletion strains, locus YML120C, strain ndi1, stronger effect = lower value 1.01 | S. cerevisiae deletion strains, locus YML124C, strain tub3, stronger effect = lower value 1.01 | S. cerevisiae deletion strains, locus YMR058W, strain fet3, stronger effect = lower value 0.99 | S. cerevisiae deletion strains, locus YMR078C, strain ctf18, stronger effect = lower value 1.03 | S. cerevisiae deletion strains, locus YMR125W, strain sto1, stronger effect = lower value 0.987 | S. cerevisiae deletion strains, locus YMR129W, stronger effect = lower value 1.01 | S. cerevisiae deletion strains, locus YMR205C, strain PFK2, stronger effect = lower value 0.988 | S. cerevisiae deletion strains, locus YMR223W, strain ubp8, stronger effect = lower value 1.05 | S. cerevisiae deletion strains, locus YMR231W, strain pep5, stronger effect = lower value 0.997 | S. cerevisiae deletion strains, locus YMR263W, strain SAP30, stronger effect = lower value 0.999 | S. cerevisiae deletion strains, locus YMR307W, strain GAS1, stronger effect = lower value 1.04 | S. cerevisiae deletion strains, locus YNL067W, strain RPL9B, stronger effect = lower value 1 | S. cerevisiae deletion strains, locus YNL071W, strain lat1, stronger effect = lower value 1 | S. cerevisiae deletion strains, locus YNL128W, strain TEP1, stronger effect = lower value 0.972 | S. cerevisiae deletion strains, locus YNL153C, strain GIM3, stronger effect = lower value 0.98 | S. cerevisiae deletion strains, locus YNL183C, strain NPR1, stronger effect = lower value 0.907 | S. cerevisiae deletion strains, locus YNL209W, strain ssb2, stronger effect = lower value 1 | S. cerevisiae deletion strains, locus YNL233W, strain BNI4, stronger effect = lower value 0.989 | S. cerevisiae deletion strains, locus YNL248C, strain rpa49, stronger effect = lower value 1.04 | S. cerevisiae deletion strains, locus YNL250W, strain rad50, stronger effect = lower value 1.01 | S. cerevisiae deletion strains, locus YNL271C, strain bni1, stronger effect = lower value 0.999 | S. cerevisiae deletion strains, locus YNL298W, strain CLA4, stronger effect = lower value 1.01 | S. cerevisiae deletion strains, locus YNL307C, strain MCK1, stronger effect = lower value 1.04 | S. cerevisiae deletion strains, locus YNL322C, strain KRE1 (second series), stronger effect = lower value 0.981 | S. cerevisiae deletion strains, locus YNL322C, strain KRE1, stronger effect = lower value 1.01 | S. cerevisiae deletion strains, locus YNR049C, strain mso1, stronger effect = lower value 0.993 | S. cerevisiae deletion strains, locus YNR052C, strain pop2, stronger effect = lower value 1.02 | S. cerevisiae deletion strains, locus YOL006C, strain TOP1, stronger effect = lower value 0.984 | S. cerevisiae deletion strains, locus YOL012C, strain htz1 0.622 | S. cerevisiae deletion strains, locus YOL147C, strain pex11, stronger effect = lower value 1.01 | S. cerevisiae deletion strains, locus YOR001W, strain rrp6, stronger effect = lower value 1 | S. cerevisiae deletion strains, locus YOR061W, strain CKA2, stronger effect = lower value 0.995 | S. cerevisiae deletion strains, locus YOR069W, strain VPS5, stronger effect = lower value 1 | S. cerevisiae deletion strains, locus YOR070C, strain gyp1, stronger effect = lower value 1 | S. cerevisiae deletion strains, locus YOR080W, strain dia2, stronger effect = lower value 0.986 | S. cerevisiae deletion strains, locus YOR083W, strain WHI5, stronger effect = lower value 1.02 | S. cerevisiae deletion strains, locus YOR106W, strain vam3, stronger effect = lower value 1.04 | S. cerevisiae deletion strains, locus YOR136W, strain idh2, stronger effect = lower value 1.02 | S. cerevisiae deletion strains, locus YOR144C, strain elg1, stronger effect = lower value 1.01 | S. cerevisiae deletion strains, locus YOR184W, strain ser1, stronger effect = lower value 1.1 | S. cerevisiae deletion strains, locus YOR231W, strain MKK1, stronger effect = lower value 0.987 | S. cerevisiae deletion strains, locus YOR265W, strain rbl2, stronger effect = lower value 0.993 | S. cerevisiae deletion strains, locus YOR270C, strain vph1, stronger effect = lower value 1.01 | S. cerevisiae deletion strains, locus YOR290C, strain snf2, stronger effect = lower value 0.947 | S. cerevisiae deletion strains, locus YOR316C, strain cot1, stronger effect = lower value 1.02 | S. cerevisiae deletion strains, locus YPL051W, strain arl3, stronger effect = lower value 1 | S. cerevisiae deletion strains, locus YPL055C, strain LGE1, stronger effect = lower value 0.964 | S. cerevisiae deletion strains, locus YPL078C, strain atp4, stronger effect = lower value 1.02 | S. cerevisiae deletion strains, locus YPL106C, strain sse1, stronger effect = lower value 0.964 | S. cerevisiae deletion strains, locus YPL240C, strain hsp82, stronger effect = lower value 1 | S. cerevisiae deletion strains, locus YPL241C, strain CIN2, stronger effect = lower value 1.01 | S. cerevisiae deletion strains, locus YPL256C, strain CLN2, stronger effect = lower value 0.968 | S. cerevisiae deletion strains, locus YPR119W, strain clb2, stronger effect = lower value 1.01 | S. cerevisiae deletion strains, locus YPR141C, strain kar3, stronger effect = lower value 1.01 | S. cerevisiae deletion strains, locus YPR163C, strain tif3, stronger effect = lower value 1.02 | S. cerevisiae deletion strains, locus YPR167C, strain met16, stronger effect = lower value 1.01 | S. cerevisiae deletion strains, strain wtn01, stronger effect = lower value 0.998 | S. cerevisiae strains, strain wild type, stronger effect = lower value 1
